Source: PubChem BioAssay (EPA / NIEHS)
Values joined by “and” are separate entries in the source; they are usually repeats but may differ in a detail not shown here. Identical values can stand only once. Results filed as inconclusive are left out. More than one record can exist for a structure, and the calls need not agree. Active and inactive are the calls of the source. How the source made its calls: active means hit-call score of the fitted dose curve at least 0.9, where 1 is the maximum; inconclusive means response in the unintended direction; inactive means score below 0.9.

Biological target: Estrogen receptor (Homo sapiens) (UniProt P03372)
Sequence (P03372 whole entry, looked up, the tested form may be a part): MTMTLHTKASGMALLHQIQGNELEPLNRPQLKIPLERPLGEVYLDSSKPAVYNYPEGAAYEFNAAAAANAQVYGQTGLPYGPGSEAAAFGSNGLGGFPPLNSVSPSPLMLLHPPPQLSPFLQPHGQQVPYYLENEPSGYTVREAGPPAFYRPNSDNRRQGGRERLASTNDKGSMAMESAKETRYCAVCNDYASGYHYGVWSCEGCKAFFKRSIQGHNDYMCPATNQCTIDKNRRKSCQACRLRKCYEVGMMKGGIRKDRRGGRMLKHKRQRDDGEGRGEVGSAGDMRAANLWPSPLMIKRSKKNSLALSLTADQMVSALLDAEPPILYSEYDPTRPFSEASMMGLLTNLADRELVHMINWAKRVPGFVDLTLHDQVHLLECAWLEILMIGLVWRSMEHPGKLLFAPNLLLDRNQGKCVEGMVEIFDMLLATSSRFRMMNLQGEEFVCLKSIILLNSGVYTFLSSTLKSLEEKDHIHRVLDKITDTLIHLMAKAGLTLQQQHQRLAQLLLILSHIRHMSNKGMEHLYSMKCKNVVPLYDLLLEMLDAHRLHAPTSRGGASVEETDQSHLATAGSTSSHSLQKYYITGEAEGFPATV
Test: OT_ER_ERaERa_0480: Odyssey Thera (OT) 8-hour HEK293T Protein-Complementation Assay for Estrogen Receptor-alpha/-alpha Homodimer (AID 2283351);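 further: rise in fluorescence from reassembled reporter fragments on ERα LBD homodimer in nucleus or whole cell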
Description: OT_ER_ERaERa_0480 is a cell-based assay that uses HEK293T, a human kidney cell line, with measurements taken at 8 hours after chemical dosing in a 384-well plate.OT_ER_ERaERa_0480 is one of one assay component(s) measured or calculated from the OT_ER_ERaERa_0480 assay. It is designed to make measurements of protein fragment complementation, a form of binding reporter, as detected with fluorescence intensity signals by Protein-fragment Complementation technology.Data from the assay component OT_ER_ERaERa_0480 was analyzed into 1 assay endpoint. This assay endpoint, OT_ER_ERaERa_0480, was analyzed in the positive analysis fitting direction relative to DMSO as the negative control and baseline of activity. Using a type of binding reporter, measures of receptor for gain-of-signal activity can be used to understand the binding at the pathway-level as they relate to the gene ESR1. Furthermore, this assay endpoint can be referred to as a primary readout, because the performed assay has only produced 1 assay endpoint. To generalize the intended target to other relatable targets, this assay endpoint is annotated to the nuclear receptor intended target family, where the subfamily is steroidal.
Protein-fragment complementation assay, or PCA, is a method for the identification and quantification of protein-protein interactions. In the PCA, the proteins of interest ("bait" and "prey") are each covalently linked to fragments of a third protein (e.g. DHFR, which acts as a "reporter"). Interaction between the bait and the prey proteins brings the fragments of the reporter protein in close proximity to allow them to form a functional reporter protein whose activity can be measured. The OT ER alpha / ER alpha assay is a homodimer PCA of the ligand binding domain (amino acids 310-547) of human ER alpha stably expressed in HEK293T cells. […] Fluorescent signal in the basal state of the assay is very low and is primarily punctuate and cytoplasmic. Modulation of this assay is quantified as an increase in mean fluorescence intensity in the nucleus (for agonists) or in the nucleus and cytoplasm (antagonists) relative to vehicle controls, and can be quantified on a high content imaging device or a laser scanning cytometer. The latter instrument is favored for this assay because of the rapid mode of data acquisition, the ability to acquire data from the entire cell population in a well (as opposed to a fraction of the well on the high content devices) and the larger dynamic range typically achieved with this instrument. To assess sensitivity of the ER alpha/ER alpha LBD assay to ligand, cells were treated with the ER agonist 17 beta-estradiol (E2) in 10-point concentration- response format for 8 hours and monitored response on a laser scanning plate cytometer (Acumen eX3; TTP Lab Tech).

SMILES	outcome	AC50
CCCCCOC(=O)COc1cc(N2C(=O)C3=C(CCCC3)C2=O)c(F)cc1Cl	inactive	
CCCOC(=O)c1ccc(C(=O)OCCC)nc1	inactive	
COCCO	inactive	
CCCN(CCC)c1c([N+](=O)[O-])cc(C(F)(F)F)c(N)c1[N+](=O)[O-]	inactive	
CC(=O)[C@H]1CC[C@H]2[C@@H]3CCC4=CC(=O)CC[C@]4(C)[C@H]3CC[C@]12C	inactive	
CCOC(=O)c1ccc(O)cc1	inactive	59.9 µM (active) and 41.1 µM (active) and 59.6 µM (active)
Cc1nn(C)c(Oc2ccccc2)c1C=NOCc1ccc(C(=O)OC(C)(C)C)cc1	inactive	
O=C(c1ccccc1)C1CCCCC1	inactive	56.4 µM (active) and 39.5 µM (active)
CCCCOC(=O)C(C)Oc1ccc(Oc2ccc(C(F)(F)F)cn2)cc1 (centres undefined)	inactive	
CC(=O)S[C@@H]1CC2=CC(=O)CC[C@]2(C)[C@H]2CC[C@@]3(C)[C@@H](CC[C@@]34CCC(=O)O4)[C@H]12	inactive	
CCCN(CCC)C(=O)SCC	inactive	
CC1(C)C(C=C(Cl)Cl)C1C(=O)OCc1cccc(Oc2ccccc2)c1 (centres undefined)	inactive	
CCOC(=O)COc1cc(-n2ncc(C(F)(F)F)c(C)c2=O)c(F)cc1Cl	inactive	
C[C@]12C[C@H](O)[C@H]3[C@@H](CCC4=CC(=O)CC[C@@]43C)[C@@H]1CC[C@@H]2C(=O)CO	inactive	
CCN(Cc1c(F)cccc1Cl)c1c([N+](=O)[O-])cc(C(F)(F)F)cc1[N+](=O)[O-]		9.68 µM (active)
CCCCC(CC)CN1C(=O)C2C3C=CC(C3)C2C1=O (centres undefined)	inactive	

SMILES	outcome	AC50
O=C(Nc1ccc([N+](=O)[O-])cc1Cl)c1cc(Cl)ccc1O	inactive	
CCCCOC(=O)[C@@H](C)Oc1ccc(Oc2ccc(C(F)(F)F)cn2)cc1	inactive	
O=C(O)c1ccccc1	inactive	
CC(C)(c1ccc(O)cc1)c1ccc(O)cc1	inactive	
O=C(c1ccc(O)cc1O)c1ccc(O)cc1O		6.81 µM (active) and 6.26 µM (active) and 6.64 µM (active)
CCOC(=O)C(C)Oc1ccc(Oc2cnc3cc(Cl)ccc3n2)cc1 (centres undefined)	inactive	
CN(C)C(=O)Nc1ccc(Cl)c(Cl)c1	inactive	
N[C@@H](Cc1cc(I)c(Oc2ccc(O)c(I)c2)c(I)c1)C(=O)O	inactive	
COC(=O)c1ccccc1C(=O)O	inactive	
N#CSCSc1nc2ccccc2s1	inactive	
c1ccc2[nH]c(-c3cscn3)nc2c1	inactive	
C#C[C@]1(O)CC[C@H]2[C@@H]3CCC4=CC(=O)CC[C@@H]4[C@H]3CC[C@@]21CC	inactive	
CSC(=O)c1cccc2nnsc12	inactive	
CCN(CC)C(=O)c1cccc(C)c1	inactive	
CCSC(=O)N(CC(C)C)CC(C)C	inactive	
COc1c(Cl)ccc(Cl)c1C(=O)O	inactive	
